Results published in PubChem BioAssay (NCI).
The panel holds about 83,000 compounds, 20% with a hit somewhere; the sample as a whole holds those more often.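 Step 1: grow cells in 96-well plates. Step 2: add test compound at a single concentration. Step 3: incubate 48 h. Step 4: record percent growth.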 Active and inactive are the calls of the source. The calls were made as follows: active = growth percent below 10; inactive = the rest.

Tested on: KM12 colon
Experiment: NCI-60 one-dose screen, 48 h (100 = growth as untreated, 0 = no growth, -100 = all killed)
Details: 10 µM unless noted

| Structure (SMILES) | growth |
| --- | --- |
| CC(C)(C)c1nn(-c2ccccc2)c2c1CC1(CN2Cc2ccc3c(c2)OCO3)C(=O)c2ccccc2C1=O | 105% (inactive) |
| COc1ccc(-c2cc(-c3ccc(N(C)C)cc3)nc(NC(=O)c3ccncc3)n2)cc1 | 97.8% (inactive) |
| Nc1nc(-c2ccc(F)cc2)cc(-c2cnn(-c3ccccc3)n2)n1 | 100% (inactive) |
| CC(=O)CC(C)(C)c1ccc(Cl)cc1 | 108% (inactive) |
| Nc1c(C(=O)Nc2ccccc2Cl)sc2nc3c(cc12)CCCCCC3 | 29.2% (inactive) |
| O=C(Nc1ccc(Nc2cc(Nc3ccccc3)ncn2)cc1)Nc1cc(C(F)(F)F)ccc1F | 23.3% (inactive) |
| CCOC(=O)C(Cc1cc(I)c(O)c(I)c1)NC(=O)c1ccccc1 (centres undefined) | 102% (inactive) |
| CC[C@H](Nc1cc(C)nc(N)n1)c1nc2cccc(NCc3ccc(C(=O)NO)cc3)c2c(=O)n1-c1ccccc1 | 13.1% (inactive) |
| C=C1CCC2C3(C)COC(c4cccc(Cl)c4)OC3CCC2(C)C1/C=C/C1=CCOC1=O (centres undefined) | 74.3% (inactive) |
| CCN(CC)CC(O)CNc1c2ccc([N+](=O)[O-])cc2nc2cc(OC)c(OC)cc12 (centres undefined) | -37.5% (active) |
| COc1cc(-c2c3sc(=O)[nH]c3nc3c2c(=O)[nH]n3C(C)C)cc2c1OCO2 | 101% (inactive) |
| O=S(=O)(Nc1ccc(F)c(Cl)c1)c1ccc(-c2cnc(C3CC3)o2)cc1 | 30.8% (inactive) |
| COc1ccc(/C=c2/c(=O)[nH]c3nc4sc(C)c(C)c4c(=O)n23)cc1 | 99.2% (inactive) |
| Fc1ccc(Cc2ccc(F)cc2)cc1 | 108% (inactive) |
